Bcl-xL primary: inhibitors of human Bcl-xL; Q07817; GST-Bcl-xL / FITC-Bim BH3 peptide fluorescence polarization; inhibition, % at 10.9 µM; hit rate 0.7% among 320,000;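 active means inhibition above the mean of all tested compounds plus 3 SD, cutoff set per campaign, cut at about 30% in these data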;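 further: 0% = DMSO wells and 100% = unlabeled Bim-BH3 peptide competitor; inhibitors lower millipolarization by displacing the labeled peptide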
E coli Lon inh: E. coli protease La inhibition | purified E. coli Lon protease, fluorescence polarization | AID 602123 | inhibition, % at 7.94 µM | hit rate 0.42% among 360,000 | P0A9M0; in the data active means inhibition above about 13%, passing the limit was not always enough;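 further: 0% = enzyme with probe and DMSO and 100% = no enzyme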
EBV gp42 block: inhibitors of Epstein-Barr virus glycoprotein 42 | inhibition, % (tested at 21.74 µM) | AID 1085 | Q1HVG2 | hit rate 0.42% among 220,000 | Fluorescence polarization binding assay, mP read-out; in the data active means inhibition above about 50%
Target sequence (Q1HVG2 whole entry, looked up): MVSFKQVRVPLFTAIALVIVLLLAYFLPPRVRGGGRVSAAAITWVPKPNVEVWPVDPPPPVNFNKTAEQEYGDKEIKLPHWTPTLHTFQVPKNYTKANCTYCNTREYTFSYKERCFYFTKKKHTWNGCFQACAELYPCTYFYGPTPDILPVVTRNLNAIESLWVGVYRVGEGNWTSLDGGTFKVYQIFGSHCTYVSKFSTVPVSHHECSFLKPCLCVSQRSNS
MCL1-BIM inh: MCL1-BIM-BH3 interaction inhibition (human). GST-MCL1 / FITC-Bim-BH3 fluorescence polarization. hit rate 0.68% among 320,000. Q07820. inhibition, % at 10.9 µM;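 active means inhibition above the mean inhibition of all tested compounds plus 3 SD, set per campaign, cut at about 40% in these data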;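 further: 0% = DMSO wells and 100% = unlabeled Bim-BH3 peptide control; higher means more loss of mP so more displacement of Bim peptide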
GLD-1 RNA inh: GLD-1-TGE RNA interaction inhibition (C. elegans); inhibition, % at 5.96 µM; Q17339; AID 2280; hit rate 0.44% among 320,000; purified GLD-1 + fluorescein TGE RNA, fluorescence polarization;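 active means percent inhibition above a per-plate cutoff, the plate mean of test compounds plus 3 SD, cut at about 30% in these data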;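 further: 0% = DMSO wells with GLD-1 and probe and 100% = wells lacking GLD-1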
MEX-5 binding: C. elegans MEX-5 TCR-2 RNA binding activity; MEX-5/FITC-TCR2 RNA binding, fluorescence polarization; stronger effect = lower value; activity score (negative = inhibition of binding), % at 10 µM; hit rate 0.38% among 300,000;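 active means inhibition past about -25% in most replicates, and total fluorescence under double the plate's negative control median, limit read from the data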;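 further: 0% = DMSO and -100% = 5 µM competing unlabeled TCR2 RNA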
Target sequence (Q9XUB2 whole entry, looked up): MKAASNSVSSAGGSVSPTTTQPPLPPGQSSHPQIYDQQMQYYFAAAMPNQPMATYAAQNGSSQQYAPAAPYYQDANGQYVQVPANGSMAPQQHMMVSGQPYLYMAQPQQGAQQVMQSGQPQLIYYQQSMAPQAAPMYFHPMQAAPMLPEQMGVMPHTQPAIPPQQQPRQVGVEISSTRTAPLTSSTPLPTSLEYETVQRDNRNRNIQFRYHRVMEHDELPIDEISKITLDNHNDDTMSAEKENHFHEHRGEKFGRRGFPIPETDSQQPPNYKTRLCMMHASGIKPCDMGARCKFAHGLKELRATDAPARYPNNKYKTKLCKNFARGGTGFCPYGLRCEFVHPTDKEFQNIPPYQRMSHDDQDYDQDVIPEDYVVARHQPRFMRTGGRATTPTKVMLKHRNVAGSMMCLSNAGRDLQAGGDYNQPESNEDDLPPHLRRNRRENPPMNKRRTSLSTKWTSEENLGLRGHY
BCLXL inh confirm: counter-screen for MCL1 inhibitors: confirmation of human Bcl-xL inhibitors | shares compounds with MCL1-BIM inh | GST-Bcl-xL / FITC-Bim BH3 peptide FP binding | inhibition, % at 10.9 µM | hit rate 54% among 1,700 | AID 2166;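 active means inhibition above a cutoff equal to the mean inhibition of all tested compounds plus 3 SD, cut at about 30% in these data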;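 further: 0% = DMSO wells and 100% = unlabeled Bim BH3 control peptide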
MCL1 BIM confirm: MCL1-BIM-BH3 interaction inhibition, confirmation; shares compounds with MCL1-BIM inh; GST-MCL1 / FITC-Bim-BH3 fluorescence polarization; inhibition, % at 10.9 µM; hit rate 61% among 1,700; AID 2168;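 active means inhibition above the average of all tested compounds plus 3 SD, cut at about 40% in these data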;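 further: 0% = DMSO wells and 100% = unlabeled Bim-BH3 control peptide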
* hit, by the source's call. An excerpt weighted towards active compounds, which were near 1.5% of everything screened.

Results for O=C1CCCC2=C1C(c1ccco1)Nc1ccc3ccccc3c12 (stereo not drawn) ?
Bcl-xL primary: 25; E coli Lon inh: 6; EBV gp42 block: 16; MCL1-BIM inh: 67*; GLD-1 RNA inh: 9; MEX-5 binding: -3; BCLXL inh confirm: 28; MCL1 BIM confirm: 78*

How did CCOc1c2ccc(C(=O)NCc3cc(C(F)(F)F)cc(C(F)(F)F)c3)cc2nn1CCOC do in these assays?
Bcl-xL primary: -1; E coli Lon inh: 3; EBV gp42 block: -7; MCL1-BIM inh: -1; GLD-1 RNA inh: -2; MEX-5 binding: 1

How did O=C(CN1C(=O)C2C3CCC(C3)C2C1=O)NCc1ccco1 (stereo not drawn) do in these assays?
Bcl-xL primary: 6; E coli Lon inh: -6; EBV gp42 block: 3; MCL1-BIM inh: 53*; GLD-1 RNA inh: -3; MEX-5 binding: 4; BCLXL inh confirm: 7; MCL1 BIM confirm: 9

Results for NS(=O)(=O)c1ccc(Nc2nc(-c3ccc(F)cc3)cs2)cc1 ?
Bcl-xL primary: 4; E coli Lon inh: 2; EBV gp42 block: 10; MCL1-BIM inh: 4; GLD-1 RNA inh: 6; MEX-5 binding: -1

What do the screens show for `COc1ccc(C(=O)NCC(=O)OCC(=O)Nc2sccc2C#N)cc1OC`?
Bcl-xL primary: 8; E coli Lon inh: -10; EBV gp42 block: 19; MCL1-BIM inh: 7; GLD-1 RNA inh: 3; MEX-5 binding: -3

What do the screens show for `CCCc1ccc(OC(=O)c2ccc(O)cc2Cl)cc1`?
Bcl-xL primary: 3; E coli Lon inh: -12; EBV gp42 block: 2; MCL1-BIM inh: 4; GLD-1 RNA inh: 13; MEX-5 binding: 0

How did CC[C@]12C(=O)N(C)C[C@H]([C@@H]3C(=O)N(Cc4ccccc4)C(=O)[C@@H]31)N2C(=O)c1ccc(F)cc1 do in these assays?
E coli Lon inh: 3

Results for CN(C(=O)CN1C(=O)NC(C)(c2cccc(Br)c2)C1=O)C1CCCCC1 (stereo not drawn) ?
Bcl-xL primary: 8; E coli Lon inh: -3; MCL1-BIM inh: 82*; GLD-1 RNA inh: -2; BCLXL inh confirm: 4; MCL1 BIM confirm: 0

How did O=C(NC1CCCc2c1cnn2-c1ccccc1F)c1ccccn1 (stereo not drawn) do in these assays?
Bcl-xL primary: 3; E coli Lon inh: -8; MCL1-BIM inh: 5; GLD-1 RNA inh: -4; MEX-5 binding: 2

Results for Cc1ccc(S(=O)(=O)/N=C(/Nc2c(C)n(C)n(-c3ccccc3)c2=O)c2ccccc2)cc1 ?
Bcl-xL primary: 1; E coli Lon inh: -8; EBV gp42 block: -2; MCL1-BIM inh: -2; GLD-1 RNA inh: 3; MEX-5 binding: 3

What do the screens show for `Cc1ccc(CNC(=O)c2cc(C3CC3)nc3c2cnn3C(C)C)cc1`?
Bcl-xL primary: 0; E coli Lon inh: -2; MCL1-BIM inh: -6; GLD-1 RNA inh: 2

What do the screens show for `Cc1ccc(C2(C)NC(=O)N(CC(=O)N(Cc3ccccc3)C(C)(C)C)C2=O)cc1` (stereo not drawn)?
Bcl-xL primary: -5; E coli Lon inh: -32; MCL1-BIM inh: -8; GLD-1 RNA inh: 1; MEX-5 binding: 1

What do the screens show for `CCC1(c2ccccc2)CN(C)C1=O` (stereo not drawn)?
E coli Lon inh: 3

What do the screens show for `COc1ccccc1-n1nnnc1SCC(=O)Nc1ccc(C)c(N)c1`?
Bcl-xL primary: 141*; E coli Lon inh: -7; MCL1-BIM inh: 139*; GLD-1 RNA inh: 93*; MEX-5 binding: 1; BCLXL inh confirm: 25; MCL1 BIM confirm: 22

Results for Clc1ccc(C2Nc3cccc4cccc(c34)N2)cc1 ?
Bcl-xL primary: 44*; E coli Lon inh: 9; MCL1-BIM inh: 67*; GLD-1 RNA inh: 14; MEX-5 binding: -4; BCLXL inh confirm: 17; MCL1 BIM confirm: 17

Results for Nc1ccccc1-c1ccccc1N ?
Bcl-xL primary: 0; E coli Lon inh: 6; EBV gp42 block: -18; MCL1-BIM inh: 6; GLD-1 RNA inh: 0; MEX-5 binding: 0

How did Oc1ccc(-c2cn3c(n2)SCC3)cc1O do in these assays?
Bcl-xL primary: 28; E coli Lon inh: 4; EBV gp42 block: -22; MCL1-BIM inh: 60*; GLD-1 RNA inh: 6; MEX-5 binding: -40*; BCLXL inh confirm: 30*; MCL1 BIM confirm: 55*

How did CC(=O)C1N=NCC1c1ccccc1 (stereo not drawn) do in these assays?
E coli Lon inh: -2

How did COc1ccc(-n2cccc2/C=C2\C(=N)N3N=C(c4ccco4)SC3=NC2=O)cc1 do in these assays?
Bcl-xL primary: 7; E coli Lon inh: -7; EBV gp42 block: 76*; MCL1-BIM inh: 66*; GLD-1 RNA inh: 0; MEX-5 binding: 1; BCLXL inh confirm: 28; MCL1 BIM confirm: 81*

Results for Cn1cc(CCC(=O)NCc2ccc(Cl)cc2)c2ccccc21 ?
Bcl-xL primary: 1; E coli Lon inh: 6; MCL1-BIM inh: 53*; GLD-1 RNA inh: -3; MEX-5 binding: 3; BCLXL inh confirm: -1; MCL1 BIM confirm: -6

What do the screens show for `CCOc1ccc(S(=O)(=O)Nc2nc3ccccc3nc2-n2ccc(=NC(=O)c3cccs3)cc2)cc1`?
Bcl-xL primary: -3; E coli Lon inh: -9; EBV gp42 block: -38; MCL1-BIM inh: 2; GLD-1 RNA inh: 2; MEX-5 binding: -4

How did O=C(N1CCOCC1)N1CCC(n2nnc3cc(F)ccc32)CC1 do in these assays?
Bcl-xL primary: 76*; E coli Lon inh: 7; EBV gp42 block: 42; MCL1-BIM inh: 87*; GLD-1 RNA inh: 40*; MEX-5 binding: -27*; BCLXL inh confirm: 54*; MCL1 BIM confirm: 62*

How did NC(=O)c1c(NC(=O)C2CC=CCC2C(=O)O)sc2c1CCCCC2 (stereo not drawn) do in these assays?
Bcl-xL primary: 27; E coli Lon inh: 1; MCL1-BIM inh: 41*; GLD-1 RNA inh: 2; MEX-5 binding: 0; BCLXL inh confirm: 20; MCL1 BIM confirm: 20

Results for COc1cccc(/C=N/NC(=S)Nc2cccc(C(=O)O)c2)c1O ?
Bcl-xL primary: 13; E coli Lon inh: -5; EBV gp42 block: 1; MCL1-BIM inh: 56*; GLD-1 RNA inh: -7; MEX-5 binding: -4; BCLXL inh confirm: 22; MCL1 BIM confirm: 72*

How did Cc1ccc(-n2ncc3c(NNC(=O)Cc4ccccc4)ncnc32)cc1 do in these assays?
Bcl-xL primary: 2; E coli Lon inh: 0; EBV gp42 block: 2; MCL1-BIM inh: -6; GLD-1 RNA inh: 10; MEX-5 binding: -2

Compound activity as filed in PubChem BioAssay.
